# Compounds without any hit were thinned out: in the full panel of roughly 83,000, 20% have a hit.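 Interpretation: 100, growth as untreated; towards 0, rising growth inhibition; 0, no net growth; 0 to -100, cell death. Compounds scoring below 10 were considered active.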 Unmarked numbers belong to inactive results. The source made the active and inactive calls.
# Columns and labels:
# Test in all cases: NCI-60 one-dose screen, 48 h (100 = growth as untreated, 0 = no growth, -100 = all killed)
# Conditions in all cases: 10 µM unless noted
# DU-145 prostate = test system: DU-145 prostate
# K-562 leukemia = test system: K-562 leukemia
# MALME-3M melanoma = test system: MALME-3M melanoma
# MDA-MB-231 breast = test system: MDA-MB-231 breast
# RXF 393 renal = test system: RXF 393 renal
# SF-268 CNS = test system: SF-268 CNS
# SF-295 CNS = test system: SF-295 CNS
# SF-539 CNS = test system: SF-539 CNS
# UACC-257 melanoma = test system: UACC-257 melanoma
# M14 melanoma = test system: M14 melanoma
# HCT-15 colon = test system: HCT-15 colon
# HT29 colon = test system: HT29 colon
# SNB-75 CNS = test system: SNB-75 CNS
# SNB-19 CNS = test system: SNB-19 CNS
# U251 CNS = test system: U251 CNS
# PC-3 prostate = test system: PC-3 prostate
# SK-MEL-5 melanoma = test system: SK-MEL-5 melanoma
# LOX IMVI melanoma = test system: LOX IMVI melanoma
# SK-MEL-28 melanoma = test system: SK-MEL-28 melanoma
# UACC-62 melanoma = test system: UACC-62 melanoma
SMILES,growth (DU-145 prostate),growth (K-562 leukemia),growth (MALME-3M melanoma),growth (MDA-MB-231 breast),growth (RXF 393 renal),growth (SF-268 CNS),growth (SF-295 CNS),growth (SF-539 CNS),growth (UACC-257 melanoma),growth (M14 melanoma),growth (HCT-15 colon),growth (HT29 colon),growth (SNB-75 CNS),growth (SNB-19 CNS),growth (U251 CNS),growth (PC-3 prostate),growth (SK-MEL-5 melanoma),growth (LOX IMVI melanoma),growth (SK-MEL-28 melanoma),growth (UACC-62 melanoma)
N#Cc1cc(-c2nc3ccccc3s2)c(=O)n(NS(=O)(=O)c2ccc(Cl)cc2)c1N,110%,96.7%,105%,87.2%,109%,97.8%,110%,93.9%,111%,97.5%,103%,109%,63.1%,102%,102%,98.5%,99.5%,97%,111%,–
CC(=O)O[C@]1(C(C)=O)CC[C@H]2[C@@H]3C=C(Cl)C4=CC(=O)CC[C@]4(C)[C@H]3CC[C@@]21C,122%,96.7%,125%,88.1%,109%,111%,113%,102%,97.2%,103%,102%,101%,117%,98%,106%,96.1%,109%,115%,119%,–
NC(=S)N/N=C(/c1ccccc1)c1ccccc1N,94.2%,45.5%,93.7%,85.8%,105%,92.9%,82.5%,99.6%,54%,88.2%,84.7%,54.8%,101%,101%,95.6%,67.3%,92.3%,96.1%,109%,93.9%
Clc1ccc2c(c1)c(-c1ccccc1)nc1nncn12,112%,119%,113%,119%,135%,95.6%,101%,95.1%,115%,110%,108%,104%,98.3%,109%,105%,111%,105%,102%,121%,–
NC(=O)CN1CCN(c2ccccc2Cl)CC1,108%,97.2%,104%,102%,112%,106%,97.9%,107%,107%,102%,107%,101%,119%,118%,111%,105%,110%,109%,110%,–
Nc1c(C(=O)Nc2ccc(Cl)cc2)cc(-c2nc3ccccc3s2)c(=O)n1NS(=O)(=O)c1ccc(Cl)cc1,107%,95.7%,107%,94.1%,104%,96.7%,98.4%,102%,104%,98.2%,96.7%,104%,84.1%,99.8%,104%,104%,96.4%,99.3%,109%,–
Fc1cc(C2=NNC(c3ccc[nH]3)C2)ccc1-n1ccc(C(F)(F)F)n1 (stereo not drawn),82.8%,62.2%,93.7%,62.7%,105%,67.3%,71.3%,88.1%,98.5%,96.4%,94.1%,92.9%,87.7%,91.2%,77.6%,72.3%,–,94.2%,–,81.3%
O=C(CCN1CCCC1)Nc1ccc2c(NCc3ccc(F)cc3)c3ccccc3nc2c1,-38.4% (active),0.876% (active),-90.4% (active),-17.1% (active),-15.8% (active),-3.64% (active),22.8%,3.09% (active),-3.51% (active),-25% (active),14.3%,0.774% (active),-11% (active),4.86% (active),-39.3% (active),-17% (active),30.5%,-74% (active),30.5%,1.75% (active)

# — PubChem BioAssay (NCI)
